Laboratory results as given in PubChem BioAssay (NCATS).
Several values for one entry are separate records, joined by “and”; a condition that tells them apart may be missing. Identical values can stand only once. Inconclusive results are not listed. Where a structure was tested more than once in an assay, its records may differ in their call. Activity calls are given as the source filed them. The call rests on the fitted dose curve; in most records, active means well fitted inhibition curve with a large enough effect; inconclusive means small, poorly fitted or top-dose-only effect; inactive means flat fitted curve, though single readings scatter.

What was measured:
CRL-7250 = normal cell line; test: Cytotoxic Profiling of Annotated Libraries Using Quantitative High-Throughput Screening (AID 1296008); conditions: Five cell lines viability, CellTiter-Glo ATP luminescence, 48-72 h; max response: hits give low values; on max response: on the % scale 0 is the no-effect control and ±100 the full control effect
Outline: (§1)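 Cells exposed to compounds for 48 or 72 hr at 37 degrees Celsius. Viability read as ATP-coupled luminescence with CellTiter-Glo after 10 min at room temperature.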

HEK293 = test: as above; conditions: Five cell lines viability, CellTiter-Glo ATP luminescence, 48-72 h; max response: hits give low values
Outline: as §1

HaCat [1] = test: as above; conditions: Five cell lines viability, CellTiter-Glo ATP luminescence, 48-72 h; max response: hits give low values
Outline: as §1

KB-3-1 = test: as above; conditions: Five cell lines viability, CellTiter-Glo ATP luminescence, 48-72 h; max response: hits give low values
Outline: as §1

NIH3T3 = test: as above; conditions: Five cell lines viability, CellTiter-Glo ATP luminescence, 48-72 h; max response: hits give low values
Outline: as §1

MCC-13 = test: qHTS assay to identify novel small-molecules to repurpose for Merkel cell carcinoma treatment (AID 1296009); conditions: MCC and control cell lines, CellTiter-Glo viability, 72 h; series mostly up to 46 µM; on activity change, negative = cytotoxicity: on the % scale 0 is the no-effect control and ±100 the full control effect
Outline: (§2)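 Cells were incubated with compound for 72 hr at 37 degree celsius before CellTiter-Glo addition. Luminescence was normalized with no-cell wells as full cytotoxicity and DMSO as baseline.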

TAB165 = test: qHTS profiling for inhibitors of Plasmodium falciparum proliferation (AID 504749); conditions: P. falciparum in erythrocytes, SYBR Green DNA, 72 h; series mostly up to 28.7 µM
Outline: (§3)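 Readout was DNA-dye fluorescence from lysed cultures, ex 485/em 535 nm. Parasitized red cells had grown 72 h with compound; data scaled between 0.29 uM artemisinin and DMSO wells and corrected using vehicle-only plates.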

W2 = test: as above; conditions: P. falciparum in erythrocytes, SYBR Green DNA, 72 h; series mostly up to 28.7 µM
Outline: as §3

HACAT [2] = test: qHTS assay to identify novel small-molecules to repurpose for Merkel cell carcinoma treatment (AID 1296009); conditions: MCC and control cell lines, CellTiter-Glo viability, 72 h; at 44.8 µM (top of the series) unless noted; on activity change, negative = cytotoxicity: on the % scale 0 is the no-effect control and ±100 the full control effect
Outline: as §2

HEK293T = test: as above; conditions: MCC and control cell lines, CellTiter-Glo viability, 72 h; at 44.8 µM (top of the series) unless noted
Outline: as §2
Further: nearly all actives have a fitted effect of over 60% in size.
Potency means the concentration at half of the fitted maximal effect.

C(=C\c1ccccc1)/CN1CCN(C(c2ccccc2)c2ccccc2)CC1
active: Potency (HEK293) 15 µM
inactive: outcome (CRL-7250) | max response (HaCat [1]) -6.19% | max response (KB-3-1) 4.11% | max response (NIH3T3) -6.19% | Potency (MCC-13)

NC(Cc1ccc(Cl)cc1)C(=O)O (stereo not given)
inactive: Potency (TAB165) | Potency (W2) | max response (CRL-7250) -4.47% | outcome (HEK293) | outcome (HaCat [1]) | max response (KB-3-1) -13.5% | max response (NIH3T3) 4.7% | outcome (HACAT [2]) inactive [at 0.588 µM] | outcome (HEK293T) inactive [at 0.588 µM] | activity change, negative = cytotoxicity (MCC-13) 20.3% [at 0.597 µM]

CC(=O)Oc1cc(C(C)C)c(OCCN(C)C)cc1C
inactive: Potency (TAB165) | Potency (W2) | max response (CRL-7250) -7.06% | outcome (HEK293) | max response (HaCat [1]) 3.27% | max response (KB-3-1) 3.97% | outcome (NIH3T3) | outcome (HEK293T) | Potency (MCC-13)

NCCCNCCSP(=O)(O)O
inactive: Potency (TAB165) | Potency (W2) | outcome (CRL-7250) | max response (HEK293) -18.5% | outcome (HaCat [1]) | max response (KB-3-1) -4.63% | outcome (NIH3T3) | outcome (HACAT [2]) inactive [at 9.27 µM] | activity change, negative = cytotoxicity (MCC-13) 18.6% [at 9.22 µM]

CN(C)C/C=C(/c1ccc(Br)cc1)c1cccnc1
inactive: outcome (CRL-7250) | max response (HEK293) -10.5% | outcome (HaCat [1]) | max response (KB-3-1) -12.9% | outcome (NIH3T3) | outcome (HACAT [2]) | Potency (MCC-13)
active: Potency (W2) 8.49 µM

CC(=O)[C@]1(O)Cc2c(O)c3c(c(O)c2[C@@H](O[C@H]2C[C@H](N)[C@H](O)[C@H](C)O2)C1)C(=O)c1ccccc1C3=O
active: Potency (TAB165) 3.16 µM | Potency (W2) 1.69 µM | Potency (CRL-7250) 0.237 µM | Potency (HEK293) 0.0335 µM | Potency (HaCat [1]) 0.0596 µM | Potency (KB-3-1) 4.61 µM | Potency (NIH3T3) 0.0841 µM | Potency (MCC-13) 3.76 µM

CNC1(C)C2CCC(C2)C1(C)C (stereo not given)
inactive: Potency (TAB165) | max response (CRL-7250) -2.13% | max response (HEK293) -9.06% | outcome (HaCat [1]) | max response (KB-3-1) 0.165% | outcome (NIH3T3) | outcome (HACAT [2]) | Potency (MCC-13)

CCCCOCCOCCOCc1cc2c(cc1CCC)OCO2
inactive: Potency (TAB165) | Potency (W2) | max response (CRL-7250) 0.375% | max response (HaCat [1]) 2.25% and -5.48% | max response (KB-3-1) -1.58% and -16.8% | max response (NIH3T3) -13.2% and 0.929% | Potency (MCC-13)
active: Potency (CRL-7250) 61.8 µM

NC(=Nc1ccccc1)Nc1ccccc1
active: Potency (W2) 9.53 µM
inactive: Potency (TAB165) | max response (CRL-7250) -3.1% | outcome (HEK293) | max response (HaCat [1]) 2.68% | outcome (HaCat [1]) | max response (KB-3-1) -0.105% | max response (NIH3T3) -0.581% | outcome (NIH3T3) | outcome (HACAT [2]) | outcome (HEK293T) | Potency (MCC-13)

NC/C=C/C(=O)O
inactive: Potency (TAB165) | Potency (W2) | max response (CRL-7250) -5.1% | outcome (HEK293) | outcome (HaCat [1]) | max response (KB-3-1) 3.52% | max response (NIH3T3) -7.89% | outcome (HACAT [2]) | outcome (HEK293T) | Potency (MCC-13)

FC(F)(F)c1ccccc1-n1ccnc1
inactive: Potency (TAB165) | Potency (W2) | outcome (CRL-7250) | max response (HEK293) -1.59% | outcome (HaCat [1]) | max response (KB-3-1) 22% | max response (NIH3T3) -5.68% | outcome (HACAT [2]) | Potency (MCC-13)

CCN1CCc2nc(N)oc2CC1
inactive: Potency (TAB165) | Potency (W2) | max response (CRL-7250) 2.68% | outcome (HEK293) | outcome (HaCat [1]) | max response (KB-3-1) 2.16% | max response (NIH3T3) -2.66% | outcome (HACAT [2]) | outcome (HEK293T) | Potency (MCC-13)

c1ccc2c(c1)CCCC2C1=NCCN1 (stereo not given)
inactive: max response (CRL-7250) 0.704% | max response (HEK293) 3.92% | outcome (HaCat [1]) | max response (KB-3-1) 10.6% | outcome (NIH3T3) | outcome (HACAT [2]) | Potency (MCC-13)

O=C1CC2(CCCC2)CC(=O)N1CCCCN1CCN(c2ncccn2)CC1
inactive: Potency (TAB165) | outcome (CRL-7250) | max response (HEK293) -2.12% | outcome (HaCat [1]) | max response (KB-3-1) -1.42% | max response (NIH3T3) -6.17% | outcome (HACAT [2]) | Potency (MCC-13)

Cc1cc(C)c(/C=C2\C(=O)Nc3ccccc32)[nH]1
inactive: Potency (TAB165) | Potency (W2) | max response (CRL-7250) -6.15% | outcome (HEK293) | max response (HaCat [1]) -11.3% | max response (KB-3-1) -3.51% | max response (NIH3T3) -17.1% | outcome (HEK293T) | Potency (MCC-13)

CCCNC(C)C(=O)Nc1ccccc1C (stereo not given)
inactive: max response (CRL-7250) -2.89% | max response (HEK293) 1.1% | outcome (HaCat [1]) | max response (KB-3-1) 7.86% | max response (NIH3T3) -0.782% | outcome (HACAT [2]) | Potency (MCC-13)

NC(=O)N1c2ccccc2C=Cc2ccccc21
inactive: Potency (TAB165) | Potency (W2) | outcome (CRL-7250) | max response (HEK293) 2.7% | max response (HaCat [1]) -8.83% | max response (KB-3-1) -5.38% | max response (NIH3T3) 2.27% | Potency (MCC-13)

C[N+](C)(C)CCOC(=O)CCC(=O)OCC[N+](C)(C)C
inactive: Potency (TAB165) | Potency (W2) | max response (CRL-7250) 1.65% | max response (HEK293) 4.43% | outcome (HaCat [1]) | outcome (NIH3T3) | outcome (HACAT [2]) | Potency (MCC-13)

Brc1c(NC2=NCCN2)ccc2nccnc12
active: Potency (W2) 5.36 µM
inactive: max response (CRL-7250) -13% | max response (HEK293) -12.5% | max response (KB-3-1) -13.6% | max response (NIH3T3) -5.35% | Potency (MCC-13)
